According to PubChem BioAssay:
Activity calls are given as the source filed them.

Legend:
[1] = tested on: Plasmodium falciparum Sir2 (PF13_0152, Sir2A); test: pfSir2 binders on small-molecule microarrays, primary screen, biochemical, small-molecule microarray, 635 nm fluorescence (AID 1098); conditions: small-molecule microarray binding, fluorescence 635 nm; higher = more signal;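 note: score merges spot fluorescence intensity with its signal-to-noise ratio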
[2] = small-molecule microarray binders of probe aDKK1, primary screen, biochemical, biotinylated probe, 635/667 nm fluorescence (AID 1099); conditions: higher = more signal;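 note: score merges 667nm spot fluorescence with signal to noise across triplicate slides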
[3] = small-molecule microarray binders of probe aCHRDL2, primary screen, biochemical, biotinylated probe, 635/667 nm fluorescence (AID 1100); conditions: higher = more signal
[4] = splicing luciferase reporter signal modulators, primary screen, spliceosome inhibition project, cell-based, HEK293, splice +/- reporter (AID 1101); conditions: luminescence, 24 h, higher = more signal, called active from +8 up or from −8 down;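 note: HEK293 cells carrying a splicing-competent luciferase reporter gene; test concentration not given here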
[5] = target: Fibroblast growth factor 10 (Homo sapiens) (UniProt O15520); test: FGF10 binders on small-molecule microarrays, primary screen, biochemical, small-molecule microarray, 635 nm fluorescence (AID 1102); conditions: FGF10 binding, fluorescence 635 nm, higher = more signal
[6] = tested on: glycogen synthase kinase-3 (GSK3A per assay name; protocol says GSK3B); test: GSK3 binders on small-molecule microarrays, primary screen, biochemical, small-molecule microarray, 635 nm fluorescence, GSK3A (AID 1103); conditions: small-molecule microarray binding, fluorescence 635 nm; higher = more signal; note: the record names both GSK3A and GSK3B
[7] = target: Epidermal growth factor receptor (Homo sapiens) (UniProt P00533); test: EGFR binders on small-molecule microarrays, primary screen, biochemical, small-molecule microarray, 635 nm fluorescence (AID 1104); conditions: EGFR binding, higher = more signal;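 note: score merges 667 nm emission intensity with spot signal to noise over triplicate slides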
[8] = target: Follistatin-related protein 3 (Homo sapiens) (UniProt O95633); test: FSTL3 binders on small-molecule microarrays, primary screen, biochemical, small-molecule microarray, 635 nm fluorescence (AID 1105); conditions: FSTL3 binding, higher = more signal;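 note: score merges emission near 667 nm and signal to noise per printed spot across three slides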
[9] = target: Dickkopf-related protein 1 (Homo sapiens) (UniProt O94907); test: DKK1 binders on small-molecule microarrays, primary screen, biochemical, small-molecule microarray, 635 nm fluorescence scan (AID 1106); conditions: DKK1 binding, higher = more signal;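 note: score merges emission near 667 nm with signal to noise over three replicate slides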
[10] = tested on: Inhibin beta A chain (activin A); test: INHBA (activin A) binders on microarrays, primary screen, biochemical, small-molecule microarray, 635 nm fluorescence scan (AID 1107); conditions: small-molecule microarray binding, higher = more signal;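 note: mouse activin A protein probed at 4.33 µg/mL on printed slides; score merges bound-protein fluorescence near 667 nm with spot signal-to-noise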
[11] = tested on: Human papillomavirus type 1a protein E7 (residues 44-93); test: HPV1a E7 fragment binders on microarrays, primary screen, biochemical, small-molecule microarray, residues 44-93, 635 nm fluorescence (AID 1108); conditions: small-molecule microarray binding, fluorescence 635 nm; higher = more signal;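 note: E7 fragment applied at 1 µg/mL in TBST for 1 h at 4 C; score combines spot fluorescence with its signal to noise ratio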
[12] = modulators of HCV replicon luciferase signal, primary screen, HCV replication inhibitor project, Huh7 cells, luciferase reporter (AID 1109); conditions: 48 h, higher = more signal;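 note: huh7 hepatoma cells harbouring a luciferase neomycin HCV replicon reporter; luciferase luminescence as measure of HCV replicon replication; test concentration not given here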
[13] = target: Left-right determination factor 2 (Homo sapiens) (UniProt O00292); test: LEFTY2 binders on small-molecule microarrays, primary screen, biochemical, small-molecule microarray, 635 nm fluorescence scan (AID 1110); conditions: LEFTY2 binding, higher = more signal
[14] = target: Calmodulin-1 (Homo sapiens) (UniProt P0DP23); test: CALM1 binders on microarrays, EGTA buffer, profiling panel, biochemical, small-molecule microarray, Cy5-labelled CALM1 (AID 1111); conditions: Cy5-CALM1 binding fluorescence, higher = more signal;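 note: labelled calmodulin applied in Tris saline Tween buffer holding calcium plus EGTA and DTT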
[15] = target: Calmodulin-1 (Homo sapiens) (UniProt P0DP23); test: calcium-bound CALM1 binders on microarrays, profiling panel, artefact control for SMM control-protein annotation, biochemical, small-molecule microarray, Cy5-labelled CALM1, plus calcium (AID 1112); conditions: Cy5-CALM1 binding fluorescence, higher = more signal;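 note: score merges spot fluorescence with signal to noise from triplicate slides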
[16] = small-molecule microarray binders of probe aWnt5a, primary screen, biochemical, biotinylated probe, 635/667 nm fluorescence (AID 1113); conditions: higher = more signal;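 note: score merges 667 nm fluorescence intensity with signal-to-noise per printed feature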
[17] = small-molecule microarray binders of probe aShh, primary screen, biochemical, biotinylated probe, 635/667 nm fluorescence (AID 1114); conditions: higher = more signal;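 note: probe is biotin-labelled aShh protein from a stem cell growth factor screen; measures binding of labelled protein to compounds printed on the slide; score merges feature fluorescence at 667 nm with signal-to-noise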
[18] = small-molecule microarray binders of probe aNog, primary screen, biochemical, biotinylated probe, 635/667 nm fluorescence (AID 1115); conditions: higher = more signal;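 note: probe is biotinylated aNog protein used at 0.15 µg/mL for 1 h at 4 C; z-score combines 667 nm fluorescence of each spot with its signal to noise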
[19] = target: Torsin-1A-interacting protein 1 (Homo sapiens) (UniProt Q5JTV8); test: LAP1 binders from COS7 cell lysate, primary screen, small-molecule microarray, 635/667 nm fluorescence (AID 1116); conditions: COS7-hLAP1 lysate binding, 635 nm fluorescence, higher = more signal
[20] = target: Alpha-bungarotoxin (Bungarus multicinctus) (UniProt P60615); test: alpha-bungarotoxin binders on microarray, profiling panel, artefact control for SMM control protein annotation, biochemical, small-molecule microarray, Alexa647 label, 635/667 nm fluorescence (AID 1117); conditions: alpha-BTX-A647 binding fluorescence, higher = more signal
Sequence of Alpha-bungarotoxin (Bungarus multicinctus) (P60615 whole entry, looked up): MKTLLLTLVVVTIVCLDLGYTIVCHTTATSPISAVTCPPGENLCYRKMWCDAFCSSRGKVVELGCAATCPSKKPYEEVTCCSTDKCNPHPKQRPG

Sequence of Follistatin-related protein 3 (Homo sapiens) (O95633 whole entry, looked up): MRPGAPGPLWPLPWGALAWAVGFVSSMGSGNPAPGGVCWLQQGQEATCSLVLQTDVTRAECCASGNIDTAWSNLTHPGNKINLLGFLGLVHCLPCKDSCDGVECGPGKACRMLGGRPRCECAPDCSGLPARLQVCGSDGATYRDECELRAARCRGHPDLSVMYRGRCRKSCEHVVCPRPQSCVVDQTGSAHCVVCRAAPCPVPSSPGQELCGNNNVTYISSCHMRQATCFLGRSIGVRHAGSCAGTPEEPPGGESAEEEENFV
Sequence of Fibroblast growth factor 10 (Homo sapiens) (O15520 whole entry, looked up): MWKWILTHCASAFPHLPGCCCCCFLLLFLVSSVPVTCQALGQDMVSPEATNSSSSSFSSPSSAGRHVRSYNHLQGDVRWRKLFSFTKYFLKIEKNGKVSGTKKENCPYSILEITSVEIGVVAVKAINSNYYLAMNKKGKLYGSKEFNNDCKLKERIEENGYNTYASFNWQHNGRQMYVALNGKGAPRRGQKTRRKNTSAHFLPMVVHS
Sequence of Torsin-1A-interacting protein 1 (Homo sapiens) (Q5JTV8 whole entry, looked up): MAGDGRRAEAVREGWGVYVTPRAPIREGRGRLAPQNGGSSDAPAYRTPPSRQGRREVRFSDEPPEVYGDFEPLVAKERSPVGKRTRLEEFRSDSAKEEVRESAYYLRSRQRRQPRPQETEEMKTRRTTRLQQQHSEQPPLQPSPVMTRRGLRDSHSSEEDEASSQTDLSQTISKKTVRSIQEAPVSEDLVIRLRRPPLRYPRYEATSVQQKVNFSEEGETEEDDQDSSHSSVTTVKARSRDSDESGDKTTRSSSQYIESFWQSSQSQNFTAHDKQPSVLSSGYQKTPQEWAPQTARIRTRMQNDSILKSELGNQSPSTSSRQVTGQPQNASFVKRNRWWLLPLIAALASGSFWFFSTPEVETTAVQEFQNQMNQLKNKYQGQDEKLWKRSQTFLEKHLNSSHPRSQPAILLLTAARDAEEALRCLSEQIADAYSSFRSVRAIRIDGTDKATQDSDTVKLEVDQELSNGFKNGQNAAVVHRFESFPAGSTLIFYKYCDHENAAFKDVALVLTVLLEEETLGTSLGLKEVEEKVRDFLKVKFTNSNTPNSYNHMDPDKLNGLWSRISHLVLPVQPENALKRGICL
Sequence of Left-right determination factor 2 (Homo sapiens) (O00292 whole entry, looked up): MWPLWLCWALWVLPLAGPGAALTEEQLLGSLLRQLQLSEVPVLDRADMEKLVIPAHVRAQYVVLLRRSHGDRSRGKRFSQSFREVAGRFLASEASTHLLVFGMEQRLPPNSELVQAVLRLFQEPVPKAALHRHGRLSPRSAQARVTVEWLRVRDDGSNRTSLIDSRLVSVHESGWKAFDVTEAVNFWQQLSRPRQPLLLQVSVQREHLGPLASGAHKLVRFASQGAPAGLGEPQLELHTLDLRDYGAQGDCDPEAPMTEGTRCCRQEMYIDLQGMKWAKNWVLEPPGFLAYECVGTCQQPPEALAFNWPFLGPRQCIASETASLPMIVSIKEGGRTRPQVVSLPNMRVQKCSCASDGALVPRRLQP
Sequence of Epidermal growth factor receptor (Homo sapiens) (P00533 whole entry, looked up): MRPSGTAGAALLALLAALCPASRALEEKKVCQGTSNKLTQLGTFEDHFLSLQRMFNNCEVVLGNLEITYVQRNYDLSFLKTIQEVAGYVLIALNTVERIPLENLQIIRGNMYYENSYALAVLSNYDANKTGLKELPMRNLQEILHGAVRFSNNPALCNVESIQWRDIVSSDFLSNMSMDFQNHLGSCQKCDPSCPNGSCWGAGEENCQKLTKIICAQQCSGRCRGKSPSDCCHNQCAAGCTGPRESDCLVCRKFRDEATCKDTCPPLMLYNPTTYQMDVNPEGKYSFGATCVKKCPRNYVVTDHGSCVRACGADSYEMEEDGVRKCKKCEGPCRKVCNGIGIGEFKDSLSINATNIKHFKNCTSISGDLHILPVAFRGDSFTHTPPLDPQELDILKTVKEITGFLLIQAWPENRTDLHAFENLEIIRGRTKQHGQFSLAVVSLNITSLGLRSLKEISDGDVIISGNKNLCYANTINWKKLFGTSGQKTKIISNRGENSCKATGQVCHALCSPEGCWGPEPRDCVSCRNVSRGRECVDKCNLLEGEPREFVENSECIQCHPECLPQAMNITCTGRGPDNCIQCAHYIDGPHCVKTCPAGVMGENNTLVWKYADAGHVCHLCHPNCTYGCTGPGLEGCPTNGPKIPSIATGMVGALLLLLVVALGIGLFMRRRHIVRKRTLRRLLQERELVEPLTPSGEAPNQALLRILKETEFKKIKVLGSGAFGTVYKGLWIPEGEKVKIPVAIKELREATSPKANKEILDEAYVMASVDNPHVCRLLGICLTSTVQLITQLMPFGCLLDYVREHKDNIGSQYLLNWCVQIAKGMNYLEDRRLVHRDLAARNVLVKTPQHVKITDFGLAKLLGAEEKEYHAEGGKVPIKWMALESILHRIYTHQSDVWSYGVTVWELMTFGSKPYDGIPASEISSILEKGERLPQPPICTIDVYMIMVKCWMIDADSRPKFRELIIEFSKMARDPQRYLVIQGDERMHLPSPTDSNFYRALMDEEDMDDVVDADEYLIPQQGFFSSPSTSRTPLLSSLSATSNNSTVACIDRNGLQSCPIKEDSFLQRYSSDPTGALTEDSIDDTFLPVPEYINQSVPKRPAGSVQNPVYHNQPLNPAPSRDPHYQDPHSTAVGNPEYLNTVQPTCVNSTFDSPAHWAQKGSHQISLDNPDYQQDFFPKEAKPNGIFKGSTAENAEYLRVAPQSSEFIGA
Sequence of Dickkopf-related protein 1 (Homo sapiens) (O94907 whole entry, looked up): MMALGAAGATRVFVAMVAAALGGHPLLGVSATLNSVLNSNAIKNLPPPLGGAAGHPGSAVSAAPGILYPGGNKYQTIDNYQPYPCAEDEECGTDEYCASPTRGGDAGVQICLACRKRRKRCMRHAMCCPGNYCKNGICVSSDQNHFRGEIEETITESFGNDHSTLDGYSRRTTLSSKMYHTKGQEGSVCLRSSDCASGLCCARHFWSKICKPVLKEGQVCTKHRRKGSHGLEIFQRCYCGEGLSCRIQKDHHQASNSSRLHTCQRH

Compound | composite z-score [1] | composite z-score [2] | composite z-score [3] | z-score [4] | composite z-score [5] | composite z-score [6] | composite z-score [7] | composite z-score [8] | composite z-score [9] | composite z-score [10] | composite z-score [11] | z-score [12] | composite z-score [13] | composite z-score [14] | composite z-score [15] | composite z-score [16] | composite z-score [17] | composite z-score [18] | composite z-score [19] | composite z-score [20]
CO[C@H]1O[C@H](CO)[C@@H](OC(=O)CCc2ccccc2)[C@@H]2OC(=O)[C@H](Cc3cccc(Br)c3)C/C=C/C[C@@H](Cc3cccc(Br)c3)C(=O)O[C@@H]12 | 1.6 | 0.385 | 0.874 | -2.19 (inactive) | -0.487 | -0.78 | -1.49 | -0.753 | -0.402 | 0.951 | 0.234 | -0.93 | -0.798 | -0.638 | -0.282 | -0.0819 | 0.103 | 0.146 | -0.0066 | 2.14
C=CCNC(=O)[C@H]1[C@@H]2C(=O)O[C@@H](c3ccccc3)[C@@H](c3ccccc3)N2[C@@H](c2ccccc2OCCO)[C@]12C(=O)N(C(=O)OCCOC)c1ccc(C#CCNC(N)=O)cc12 | 1.28 | 0.607 | 0.802 | -0.294 (inactive) | 0.471 | 0.843 | 0.158 | 0.507 | 0.111 | 0.889 | 0.0146 | -1.08 | 0.398 | 1.63 | 0.559 | -0.124 | -0.0011 | 0.672 | 1.23 | 1.81
C=CC[C@]1(C(=O)NCC(O)CO)N=C(c2ccc(OCCCO)cc2)O[C@H]1c1ccccc1 (stereo not given in full) | 1.23 | 1.21 | 1.3 | 0.164 (inactive) | -0.159 | 0.321 | -1.48 | -1.7 | -0.296 | 0.236 | -0.72 | -0.294 | -0.418 | 1.66 | 1.12 | -0.0286 | 0.108 | 0.402 | 3.97 | 1.29
Cc1ccc(N2C(=O)c3ccccc3[C@@H](C(=O)NCC(F)(F)F)[C@@H]2c2ccc(CO)cc2)nc1 | 1.72 | 0.476 | 1.22 | -1.08 (inactive) | -1.15 | -1.18 | -2.69 | -1.83 | -1.69 | -1.57 | -2.16 | 0.643 | -3.15 | -1.65 | -0.526 | -0.226 | -0.0626 | -0.3 | 0.153 | -1.81
CCCN1C(=O)[C@@]2(CCS(=O)(=O)c3ccccc3)N=C(c3ccc(OCCCO)cc3)O[C@H]2c2ccccc21 | 0.915 | 0.164 | 0.827 | 0.597 (inactive) | 0.736 | 1.31 | 0.279 | 0.998 | 0.503 | 0.96 | 1.45 | -2.08 | 0.224 | 0.248 | -0.598 | -0.0721 | -0.0234 | -0.269 | 0.307 | 1.01
CCCC/C=C/[C@H]([C@@H](O)Cc1ccccc1)N(CC#Cc1ccccc1)Cc1ccccc1Br | -0.488 | 0.113 | 1.26 | -0.669 (inactive) | -1.47 | -0.749 | -1.77 | -1.55 | -2.53 | 0.109 | -0.373 | -1.29 | -1.81 | -0.269 | 0.74 | -0.166 | -0.366 | -0.132 | -0.356 | -0.647
CC(=O)NCCCC[C@@H]1NC(=O)[C@H]2C[C@@H](C(=O)NCCCCCCN(C)C)[C@@H](c3ccc(O)cc3)N2C1=O | 1.04 | -0.124 | 0.0091 | -0.808 (inactive) | 0.815 | 1.35 | 0.851 | 1.55 | 1.14 | 0.775 | 0.19 | 1.87 | 0.851 | -0.382 | -1.53 | -0.154 | 0.23 | 0.512 | 1.85 | 2.01
CO[C@H]1COC(=O)CC=C[C@H](C)[C@@H](OC)COC(=O)CC=C[C@@H]1C | 0.697 | -0.546 | -1.11 | -1.06 (inactive) | 0.597 | 0.309 | 0.751 | 0.522 | 0.991 | 0.716 | -0.366 | -0.0985 | 0.724 | -1.61 | -1.87 | -0.181 | 0.126 | -0.63 | -0.0807 | -0.86
O=C1O[C@H](c2ccccc2)[C@H](c2ccccc2)N2[C@H]1[C@@H](C(=O)NC[C@H](O)c1ccccc1)[C@]1(C(=O)Nc3ccc(C#CC4(O)CCCCCC4)cc31)[C@H]2c1ccc(OCCO)cc1 | 1.03 | 0.539 | 0.713 | -0.717 (inactive) | 0.599 | 0.563 | 0.0371 | 0.411 | 0.0407 | 0.0385 | 1.27 | -2.41 | -0.12 | 0.67 | 0.623 | -0.0276 | -0.106 | 0.319 | 0.933 | 1.41
C=C(CCCC)C(=O)CC[C@@H](OC(C)=O)c1ccccc1OCCO | 1.34 | -0.283 | -0.16 | 0.419 (inactive) | -0.675 | -1.31 | -1.36 | -1.06 | -0.376 | 0.857 | -1.03 | -3.42 | -0.941 | -0.923 | -1.13 | -0.154 | 0.0278 | -0.618 | -0.572 | -1.31
CC(C)[Si]1(C(C)C)OCc2cc(C3CC3)nc(-c3ccccc3)c21 | 0.0305 | -0.294 | 0.525 | -2.27 (inactive) | -0.395 | -1.24 | -0.385 | -0.708 | -0.342 | 1.21 | -0.84 | -0.222 | -0.231 | -1.23 | -0.183 | -0.15 | -0.09 | -0.0841 | -0.694 | -0.249
C=CCC(OC(C)=O)[C@@H]1[C@@H](N(Cc2ccc(-c3cccc(C(F)(F)F)c3)o2)C(=O)Cc2ccc(F)cc2)c2cc(OCCCO)ccc2N1C(=O)c1ccc(-c2ccccc2)cc1 (stereo not given in full) | 0.18 | -0.0567 | 0.494 | -0.291 (inactive) | -0.204 | -0.847 | -0.736 | -0.198 | -0.0679 | 1.32 | -0.741 | -0.583 | -0.689 | -0.679 | 0.671 | -0.154 | 0.0899 | 0.172 | 0.14 | -0.227
